The nature of assay [1]: NCI Yeast Anticancer Drug Screen. Data for the rad50 strain (AID 155).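 Also: 0% = growth of vehicle-only cultures of the same strain.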 The settings on record: S. cerevisiae rad50 strain growth inhibition, stronger effect = higher value. An outline of the steps: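 Vehicle-treated cultures provide the reference for the growth inhibition reported for compound-exposed, repair-deficient yeast.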
Assay [2] is described as follows: NCI Yeast Anticancer Drug Screen. Data for the mec2-1 strain (AID 157). The settings on record: S. cerevisiae mec2-1 strain, stronger effect = higher value. An outline of the steps:
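Growth inhibition is read against vehicle-treated controls after compound exposure of the mec2-1 yeast strain, which is defective in DNA damage repair or cell cycle control.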

The nature of assay [3]: NCI Yeast Anticancer Drug Screen. Data for the sgs1 mgt1 strain (AID 161).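 Also: 0% = growth of cultures given vehicle only.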 The settings on record: S. cerevisiae sgs1 mgt1 strain, stronger effect = higher value. An outline of the steps:
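This yeast growth screen uses a strain with defined DNA-repair lesions; compound-treated growth is compared with vehicle-treated growth.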

The nature of assay [4]: NCI Yeast Anticancer Drug Screen. Data for the cln2 rad14 strain (AID 165).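 Also: 0% = growth equal to vehicle treated cultures.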 Conditions: S. cerevisiae cln2 rad14 strain, stronger effect = higher value. An outline of the steps:
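Growth inhibition, relative to vehicle-treated controls, is the read-out. The test organism is a yeast strain with defined genetic alterations, cln2 rad14.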

Assay [5] is described as follows: NCI Yeast Anticancer Drug Screen. Data for the bub3 strain (AID 167). Conditions: S. cerevisiae bub3 mutant strain, stronger effect = higher value. In short, it runs like this:
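Mutant yeast screening strain plus compound; vehicle-treated cultures serve as the 0% inhibition reference.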

Assay [6] can be described thus: NCI Yeast Anticancer Drug Screen. Data for the mlh1 rad18 strain (AID 175). Conditions: S. cerevisiae mlh1 rad18 strain growth inhibition, stronger effect = higher value. In short, it runs like this: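 Cells of a genetically altered yeast strain, deficient in DNA damage repair, were treated with compound. Their growth was then compared with that of vehicle-treated cultures to give inhibition.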

Where [7] appears, read: at 5.0 µM (retest, dose inferred, filed as 0.5).
[8] abbreviates: at 50.0 µM (retest, dose inferred, filed as 5.0).

Among the data in PubChem BioAssay (NCI) are growth inhibition values, retold here.

Molecules are shown by their SMILES. About 79,000 compounds went through this panel and 15% of them were active in at least one assay; those are over-represented in the sample as a whole. A number with no mark means an inactive call. Active and inactive are the calls of the source. Rule as the data show it: active = growth inhibition above about 70%; inactive = the rest.

On to `O=C(O)/C(Cl)=C(/Cl)C(=O)Nc1cccc(Cl)c1`, for which the growth inhibition in assay [1] (setting [7]) is 45%; in assay [1] (setting [8]), 98% (active); in assay [1] (at 50.0 µM), 90.9% (active); in assay [2] (setting [7]), 50%; in assay [2] (setting [8]) it was 100% (active); in assay [2] (at 50.0 µM) it was 86.2% (active). Besides, the growth inhibition in assay [3] (setting [7]) is 42%; in assay [3] (setting [8]), 100% (active); in assay [3] (at 50.0 µM) it was 88.6% (active); in assay [4] (setting [7]) it was 32%; in assay [4] (setting [8]), 99% (active); in assay [4] (at 50.0 µM) it was 89.1% (active). Further, the growth inhibition in assay [5] (setting [7]) was 63%; in assay [5] (setting [8]), 99% (active); in assay [5] (at 50.0 µM), 89.9% (active); in assay [6] (setting [7]), 50%; in assay [6] (setting [8]), 99% (active); in assay [6] (at 50.0 µM), 92.4% (active).
For the compound `Cn1c(=O)cc2c3c(ccc(C(=O)O)c31)C(=O)c1ccccc1-2`, the growth inhibition in assay [1] (setting [7]) was 40%; in assay [1] (setting [8]), 34%; in assay [1] (at 50.0 µM) it was 80.2% (active); in assay [2] (setting [7]), 10%; in assay [2] (setting [8]) it was 50%; in assay [2] (at 50.0 µM), 36.2%. The growth inhibition in assay [3] (setting [7]) is 2%; in assay [3] (setting [8]), 27%; in assay [3] (at 50.0 µM), 45.1%; in assay [4] (setting [7]), -8%; in assay [4] (setting [8]), 22%; in assay [4] (at 50.0 µM), 16.5%. The growth inhibition in assay [5] (setting [7]) is 1%; in assay [5] (setting [8]), 62%; in assay [5] (at 50.0 µM), 61.8%; in assay [6] (setting [7]), 12%; in assay [6] (setting [8]), 50%; in assay [6] (at 50.0 µM), 51.7%.
Regarding `COc1ccc(-c2c(CO)cc(OC)c(OC)c2OC)c(CO)c1`, the growth inhibition was -1% in assay [1] (setting [7]); 6% in assay [1] (setting [8]); 93.5% (active) in assay [1] (at 50.0 µM); -9% in assay [2] (setting [7]); 21% in assay [2] (setting [8]); 98.8% (active) in assay [2] (at 50.0 µM). In addition, the growth inhibition in assay [3] (setting [7]) is -5%; in assay [3] (setting [8]), 22%; in assay [3] (at 50.0 µM) it was 64.5%; in assay [4] (setting [7]), -2%; in assay [4] (setting [8]), 10%; in assay [4] (at 50.0 µM), 98% (active). In addition, the growth inhibition in assay [5] (setting [7]) was 1%; in assay [5] (setting [8]) it was 43%; in assay [5] (at 50.0 µM), 98.7% (active); in assay [6] (setting [7]), 13%; in assay [6] (setting [8]) it was 41%; in assay [6] (at 50.0 µM), 99% (active).
